# In article PMC7862700, “An all-to-all approach to the identification of sequence-specific readers for epigenetic DNA modifications on cytosine”:
# Key:
# Assay in all cases: DAPPL (digital affinity profiling via proximity ligation, sequencing); 10 mM Tris-HCl pH 7.5, 50 mM NaCl, 1 mM DTT, 4% glycerol, room temperature, 30 min; GST-TFs on glutathione beads, 16-mer random dsDNA library, 0.1% formaldehyde crosslink after washing; high values mean tight binding
# FLI1 = molecular target: T1, FLI1 (Homo sapiens, UniProt Q01543 1-452); details: protein: recombinant; tags: N-terminal GST; dsDNA, one strand shown
# T1 sequence: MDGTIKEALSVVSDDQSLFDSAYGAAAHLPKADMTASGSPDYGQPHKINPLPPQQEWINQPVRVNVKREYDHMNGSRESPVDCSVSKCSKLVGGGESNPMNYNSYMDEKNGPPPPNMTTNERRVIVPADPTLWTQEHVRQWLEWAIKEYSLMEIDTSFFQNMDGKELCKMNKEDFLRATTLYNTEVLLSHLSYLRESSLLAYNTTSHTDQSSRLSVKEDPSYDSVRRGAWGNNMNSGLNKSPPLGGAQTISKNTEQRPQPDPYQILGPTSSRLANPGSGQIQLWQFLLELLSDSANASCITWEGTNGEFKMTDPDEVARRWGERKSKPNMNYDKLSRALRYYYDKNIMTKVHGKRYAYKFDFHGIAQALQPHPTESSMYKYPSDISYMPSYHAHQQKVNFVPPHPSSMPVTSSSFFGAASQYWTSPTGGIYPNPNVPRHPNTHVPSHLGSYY
# In short: (§1)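 Human transcription factors were made in yeast as GST fusions, captured on glutathione beads and barcoded with DNA. With a tag-only sample included, the pool was incubated with 200 nmole of a random double-stranded 16-mer DNA library in Tris/NaCl/DTT/glycerol buffer at room temperature for 30 min, then crosslinked with 0.1% formaldehyde after washing, ligated by proximity, amplified and sequenced. For binding signal, each hexamer's read frequency for a factor is divided by its frequency for the tag-only sample.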
# ELK1 = molecular target: T2, ELK1 (Homo sapiens, UniProt P19419 1-428); details: protein: recombinant; tags: N-terminal GST; dsDNA, one strand shown
# T2 sequence: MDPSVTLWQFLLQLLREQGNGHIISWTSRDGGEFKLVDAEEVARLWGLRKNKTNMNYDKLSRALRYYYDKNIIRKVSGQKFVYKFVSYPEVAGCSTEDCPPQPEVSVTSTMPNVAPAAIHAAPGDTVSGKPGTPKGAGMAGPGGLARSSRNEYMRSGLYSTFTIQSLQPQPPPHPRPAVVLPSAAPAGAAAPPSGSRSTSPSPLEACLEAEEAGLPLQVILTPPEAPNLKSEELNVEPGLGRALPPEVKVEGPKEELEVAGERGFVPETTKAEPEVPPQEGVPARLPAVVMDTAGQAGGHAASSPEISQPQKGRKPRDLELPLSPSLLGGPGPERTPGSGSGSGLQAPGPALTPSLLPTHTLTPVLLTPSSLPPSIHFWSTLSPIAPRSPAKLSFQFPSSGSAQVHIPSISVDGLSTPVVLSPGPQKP
# In short: as §1
# GABPA = molecular target: T3, GABPA (Homo sapiens, UniProt Q06546 1-454); details: protein: recombinant; tags: N-terminal GST; dsDNA, one strand shown
# T3 sequence: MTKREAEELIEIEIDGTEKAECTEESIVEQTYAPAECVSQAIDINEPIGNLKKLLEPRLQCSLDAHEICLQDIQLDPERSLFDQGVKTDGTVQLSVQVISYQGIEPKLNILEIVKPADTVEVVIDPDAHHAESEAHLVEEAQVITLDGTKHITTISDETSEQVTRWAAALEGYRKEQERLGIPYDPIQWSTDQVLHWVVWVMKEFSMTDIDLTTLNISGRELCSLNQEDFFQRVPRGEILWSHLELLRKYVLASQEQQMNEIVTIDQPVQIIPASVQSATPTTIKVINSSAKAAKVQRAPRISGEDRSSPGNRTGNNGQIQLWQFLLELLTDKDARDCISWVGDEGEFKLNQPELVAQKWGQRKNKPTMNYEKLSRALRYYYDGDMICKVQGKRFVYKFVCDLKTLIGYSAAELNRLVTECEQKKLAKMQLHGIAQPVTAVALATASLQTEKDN
# In short: as §1
# ERG = molecular target: T4, ERG (Homo sapiens, UniProt P11308 1-479); details: protein: recombinant; tags: N-terminal GST; dsDNA, one strand shown
# T4 sequence: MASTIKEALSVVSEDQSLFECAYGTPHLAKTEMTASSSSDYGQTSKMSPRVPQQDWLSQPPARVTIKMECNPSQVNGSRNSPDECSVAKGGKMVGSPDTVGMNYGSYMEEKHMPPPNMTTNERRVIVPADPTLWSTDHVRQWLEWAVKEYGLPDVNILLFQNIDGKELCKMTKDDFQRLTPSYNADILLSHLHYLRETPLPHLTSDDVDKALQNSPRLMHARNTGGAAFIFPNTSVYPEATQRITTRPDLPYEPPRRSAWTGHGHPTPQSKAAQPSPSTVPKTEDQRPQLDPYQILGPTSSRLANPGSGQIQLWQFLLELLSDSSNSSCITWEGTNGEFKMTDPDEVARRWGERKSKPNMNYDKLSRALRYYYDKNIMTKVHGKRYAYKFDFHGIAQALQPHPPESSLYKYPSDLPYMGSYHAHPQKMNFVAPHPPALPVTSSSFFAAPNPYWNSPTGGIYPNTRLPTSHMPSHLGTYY
# In short: as §1
# ELF1 = ELF1 (Homo sapiens, UniProt P32519 1-619); details: protein: recombinant; tags: N-terminal GST; dsDNA, one strand shown
# Chain of ELF1 (P32519 whole entry): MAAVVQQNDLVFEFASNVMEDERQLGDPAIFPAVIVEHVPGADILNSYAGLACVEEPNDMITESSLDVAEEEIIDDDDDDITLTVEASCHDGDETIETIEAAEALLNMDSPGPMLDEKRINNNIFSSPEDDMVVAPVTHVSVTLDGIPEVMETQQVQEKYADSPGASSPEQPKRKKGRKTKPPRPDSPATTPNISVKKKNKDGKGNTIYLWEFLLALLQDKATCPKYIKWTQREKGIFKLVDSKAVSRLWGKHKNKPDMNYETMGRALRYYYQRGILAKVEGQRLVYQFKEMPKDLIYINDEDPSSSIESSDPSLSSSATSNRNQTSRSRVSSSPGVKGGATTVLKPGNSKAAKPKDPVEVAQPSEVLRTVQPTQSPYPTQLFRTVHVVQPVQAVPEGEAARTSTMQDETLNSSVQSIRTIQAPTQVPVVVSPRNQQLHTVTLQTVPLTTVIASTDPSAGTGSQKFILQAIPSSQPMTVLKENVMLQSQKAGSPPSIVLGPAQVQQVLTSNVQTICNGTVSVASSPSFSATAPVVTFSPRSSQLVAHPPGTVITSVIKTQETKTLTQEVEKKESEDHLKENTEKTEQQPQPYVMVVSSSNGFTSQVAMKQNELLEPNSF
# In short: as §1
# EHF = molecular target: T5, EHF (Homo sapiens, UniProt Q9NZC4 1-300); details: protein: recombinant; tags: N-terminal GST; dsDNA, one strand shown
# T5 sequence: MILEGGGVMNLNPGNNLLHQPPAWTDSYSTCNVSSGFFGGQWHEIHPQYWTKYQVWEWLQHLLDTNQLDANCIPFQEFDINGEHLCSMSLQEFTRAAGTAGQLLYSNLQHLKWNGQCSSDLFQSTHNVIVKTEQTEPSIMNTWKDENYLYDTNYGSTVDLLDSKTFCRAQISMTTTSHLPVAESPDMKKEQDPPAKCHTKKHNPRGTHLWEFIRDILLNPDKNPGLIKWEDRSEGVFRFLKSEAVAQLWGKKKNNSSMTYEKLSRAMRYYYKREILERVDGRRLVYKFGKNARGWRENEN
# In short: as §1
# SPI1 = SPI1 (Homo sapiens, UniProt P17947 1-270); details: protein: recombinant; tags: N-terminal GST; dsDNA, one strand shown
# In short: as §1
# SPIB = SPIB (Homo sapiens, UniProt Q01892 1-262); details: protein: recombinant; tags: N-terminal GST; dsDNA, one strand shown
# Chain of SPIB (Q01892 whole entry): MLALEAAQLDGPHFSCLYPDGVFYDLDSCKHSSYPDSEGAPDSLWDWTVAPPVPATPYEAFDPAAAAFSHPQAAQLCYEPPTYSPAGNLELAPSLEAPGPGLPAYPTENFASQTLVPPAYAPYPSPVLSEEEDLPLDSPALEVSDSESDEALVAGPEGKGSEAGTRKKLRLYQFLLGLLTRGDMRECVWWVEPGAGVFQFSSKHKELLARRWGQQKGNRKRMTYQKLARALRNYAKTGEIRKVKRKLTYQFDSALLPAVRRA
# In short: as §1
# ELK3 = molecular target: T6, ELK3 (Homo sapiens, UniProt P41970 1-407); details: protein: recombinant; tags: N-terminal GST; dsDNA, one strand shown
# T6 sequence: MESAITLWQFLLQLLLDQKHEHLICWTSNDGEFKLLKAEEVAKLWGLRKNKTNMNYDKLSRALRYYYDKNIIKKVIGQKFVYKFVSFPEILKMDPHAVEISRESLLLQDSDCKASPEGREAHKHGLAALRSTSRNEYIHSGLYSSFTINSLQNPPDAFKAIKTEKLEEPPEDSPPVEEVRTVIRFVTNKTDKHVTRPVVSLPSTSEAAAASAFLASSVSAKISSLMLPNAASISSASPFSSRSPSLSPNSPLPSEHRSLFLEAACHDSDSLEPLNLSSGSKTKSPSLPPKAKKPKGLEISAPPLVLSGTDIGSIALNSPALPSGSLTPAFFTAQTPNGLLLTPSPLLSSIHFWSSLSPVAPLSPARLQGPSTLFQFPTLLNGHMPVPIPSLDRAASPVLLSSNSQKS
# In short: as §1
# FEV = molecular target: T7, FEV (Homo sapiens, UniProt Q99581 1-238); details: protein: recombinant; tags: N-terminal GST; dsDNA, one strand shown
# T7 sequence: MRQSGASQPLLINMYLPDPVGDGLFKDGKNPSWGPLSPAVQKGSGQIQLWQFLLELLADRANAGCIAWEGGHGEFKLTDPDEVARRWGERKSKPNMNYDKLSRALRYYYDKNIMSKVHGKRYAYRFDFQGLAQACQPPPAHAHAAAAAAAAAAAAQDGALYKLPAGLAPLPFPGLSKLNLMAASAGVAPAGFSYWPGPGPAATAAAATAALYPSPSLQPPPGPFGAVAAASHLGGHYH
# In short: as §1
# ETV5 = ETV5 (Homo sapiens, UniProt P41161 1-510); details: protein: recombinant; tags: N-terminal GST; dsDNA, one strand shown
# Chain of ETV5 (P41161 whole entry): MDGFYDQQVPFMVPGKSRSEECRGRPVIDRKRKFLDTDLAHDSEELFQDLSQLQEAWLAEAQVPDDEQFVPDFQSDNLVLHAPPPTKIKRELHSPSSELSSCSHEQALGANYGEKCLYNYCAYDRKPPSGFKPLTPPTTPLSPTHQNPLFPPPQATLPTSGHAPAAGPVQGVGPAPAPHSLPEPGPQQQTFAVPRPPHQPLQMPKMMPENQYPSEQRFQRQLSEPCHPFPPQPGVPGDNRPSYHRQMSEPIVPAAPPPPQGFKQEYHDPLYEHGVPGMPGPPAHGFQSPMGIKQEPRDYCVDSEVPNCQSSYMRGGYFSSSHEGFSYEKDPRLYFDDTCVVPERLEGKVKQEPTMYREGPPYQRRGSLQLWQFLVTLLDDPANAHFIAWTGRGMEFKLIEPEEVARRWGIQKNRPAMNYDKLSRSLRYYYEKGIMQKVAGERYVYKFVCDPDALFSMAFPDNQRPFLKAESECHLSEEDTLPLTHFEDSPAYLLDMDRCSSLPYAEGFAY
# In short: as §1
# HSF1 = HSF1 (Homo sapiens, UniProt Q00613 1-529); details: protein: recombinant; tags: N-terminal GST; chain copies: 3; dsDNA, one strand shown
# Chain of HSF1 (Q00613 whole entry): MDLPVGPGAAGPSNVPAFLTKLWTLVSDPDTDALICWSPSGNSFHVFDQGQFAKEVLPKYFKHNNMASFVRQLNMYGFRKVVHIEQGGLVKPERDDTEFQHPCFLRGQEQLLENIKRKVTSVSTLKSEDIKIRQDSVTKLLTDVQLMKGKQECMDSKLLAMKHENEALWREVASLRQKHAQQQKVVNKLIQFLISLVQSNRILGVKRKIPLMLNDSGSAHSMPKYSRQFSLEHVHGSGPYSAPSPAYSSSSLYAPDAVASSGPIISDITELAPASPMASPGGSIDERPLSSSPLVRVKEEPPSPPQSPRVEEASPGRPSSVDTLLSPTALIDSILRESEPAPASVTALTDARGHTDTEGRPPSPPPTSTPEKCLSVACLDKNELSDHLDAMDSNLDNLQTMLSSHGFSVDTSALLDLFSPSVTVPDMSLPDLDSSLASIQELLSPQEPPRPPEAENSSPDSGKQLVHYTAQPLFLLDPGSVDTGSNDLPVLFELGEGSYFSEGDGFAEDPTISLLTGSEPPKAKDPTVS
# In short: as §1
# SPIC = molecular target: T8, SPIC (Homo sapiens, UniProt Q8N5J4 1-248); details: protein: recombinant; tags: N-terminal GST; dsDNA, one strand shown
# T8 sequence: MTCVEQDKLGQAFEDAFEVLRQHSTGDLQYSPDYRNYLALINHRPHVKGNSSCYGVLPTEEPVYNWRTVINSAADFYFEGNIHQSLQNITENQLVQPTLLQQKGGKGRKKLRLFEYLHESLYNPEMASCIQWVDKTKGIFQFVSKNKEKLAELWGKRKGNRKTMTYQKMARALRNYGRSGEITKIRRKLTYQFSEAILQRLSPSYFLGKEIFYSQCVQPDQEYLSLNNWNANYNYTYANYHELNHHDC
# In short: as §1
# ELF4 = ELF4 (Homo sapiens, UniProt Q99607 1-663); details: protein: recombinant; tags: N-terminal GST; dsDNA, one strand shown
# Chain of ELF4 (Q99607 whole entry): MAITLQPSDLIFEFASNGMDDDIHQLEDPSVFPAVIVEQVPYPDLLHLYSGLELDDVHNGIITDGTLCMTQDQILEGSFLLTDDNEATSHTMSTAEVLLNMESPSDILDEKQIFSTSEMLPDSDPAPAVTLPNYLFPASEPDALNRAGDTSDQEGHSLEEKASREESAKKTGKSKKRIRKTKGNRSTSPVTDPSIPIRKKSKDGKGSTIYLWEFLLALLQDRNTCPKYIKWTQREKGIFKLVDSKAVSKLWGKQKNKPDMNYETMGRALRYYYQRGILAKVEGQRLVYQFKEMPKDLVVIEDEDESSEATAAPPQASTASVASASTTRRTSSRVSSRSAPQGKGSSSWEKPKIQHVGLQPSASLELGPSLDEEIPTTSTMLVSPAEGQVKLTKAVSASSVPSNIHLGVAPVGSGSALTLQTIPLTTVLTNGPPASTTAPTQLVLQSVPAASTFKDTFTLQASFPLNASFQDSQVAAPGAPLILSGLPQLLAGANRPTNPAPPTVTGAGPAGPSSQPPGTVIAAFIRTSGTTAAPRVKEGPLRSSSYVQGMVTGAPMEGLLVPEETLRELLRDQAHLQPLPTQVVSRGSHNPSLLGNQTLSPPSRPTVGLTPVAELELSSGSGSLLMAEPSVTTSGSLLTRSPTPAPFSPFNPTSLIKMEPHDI
# In short: as §1
# ELK4 = molecular target: T9, ELK4 (Homo sapiens, UniProt P28324-2 1-405); details: protein: recombinant; tags: N-terminal GST; dsDNA, one strand shown
# T9 sequence: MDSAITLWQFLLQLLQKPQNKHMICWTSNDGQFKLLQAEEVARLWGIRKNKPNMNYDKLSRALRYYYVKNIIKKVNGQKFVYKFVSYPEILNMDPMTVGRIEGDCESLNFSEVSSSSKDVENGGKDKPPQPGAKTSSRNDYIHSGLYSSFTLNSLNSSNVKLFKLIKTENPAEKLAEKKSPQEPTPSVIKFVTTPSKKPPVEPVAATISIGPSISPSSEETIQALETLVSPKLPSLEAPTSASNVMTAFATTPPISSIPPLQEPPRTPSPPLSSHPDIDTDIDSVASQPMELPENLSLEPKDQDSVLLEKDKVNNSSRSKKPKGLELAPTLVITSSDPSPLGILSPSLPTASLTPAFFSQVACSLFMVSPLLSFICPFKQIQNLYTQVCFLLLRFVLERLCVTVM
# In short: as §1
# ETV2 = molecular target: T10, ETV2 (Homo sapiens, UniProt O00321 1-342); details: protein: recombinant; tags: N-terminal GST; dsDNA, one strand shown
# T10 sequence: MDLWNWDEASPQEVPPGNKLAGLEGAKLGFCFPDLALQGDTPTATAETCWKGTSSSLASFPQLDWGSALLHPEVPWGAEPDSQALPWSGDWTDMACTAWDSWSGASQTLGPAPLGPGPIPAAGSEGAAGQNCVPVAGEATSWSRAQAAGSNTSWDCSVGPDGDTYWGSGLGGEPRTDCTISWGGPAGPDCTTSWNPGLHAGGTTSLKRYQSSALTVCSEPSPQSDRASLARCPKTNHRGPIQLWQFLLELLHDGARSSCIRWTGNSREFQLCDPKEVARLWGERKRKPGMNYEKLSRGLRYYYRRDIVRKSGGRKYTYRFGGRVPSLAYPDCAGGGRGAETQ
# In short: as §1
# ELF3 = molecular target: T11, ELF3 (Homo sapiens, UniProt P78545 1-371); details: protein: recombinant; tags: N-terminal GST; dsDNA, one strand shown
# T11 sequence: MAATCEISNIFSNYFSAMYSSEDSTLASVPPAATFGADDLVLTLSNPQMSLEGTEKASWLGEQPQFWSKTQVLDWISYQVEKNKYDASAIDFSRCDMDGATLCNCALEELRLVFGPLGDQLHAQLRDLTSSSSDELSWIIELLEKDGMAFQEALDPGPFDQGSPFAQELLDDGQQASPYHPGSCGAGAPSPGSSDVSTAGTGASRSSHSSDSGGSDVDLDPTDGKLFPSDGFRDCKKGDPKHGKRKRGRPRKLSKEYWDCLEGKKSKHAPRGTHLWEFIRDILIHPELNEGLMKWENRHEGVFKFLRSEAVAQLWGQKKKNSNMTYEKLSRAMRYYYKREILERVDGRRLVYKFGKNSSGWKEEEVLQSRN
# In short: as §1
# CRX = CRX (Homo sapiens, UniProt O43186 1-299); details: protein: recombinant; tags: N-terminal GST; dsDNA, one strand shown
# Chain of CRX (O43186 whole entry): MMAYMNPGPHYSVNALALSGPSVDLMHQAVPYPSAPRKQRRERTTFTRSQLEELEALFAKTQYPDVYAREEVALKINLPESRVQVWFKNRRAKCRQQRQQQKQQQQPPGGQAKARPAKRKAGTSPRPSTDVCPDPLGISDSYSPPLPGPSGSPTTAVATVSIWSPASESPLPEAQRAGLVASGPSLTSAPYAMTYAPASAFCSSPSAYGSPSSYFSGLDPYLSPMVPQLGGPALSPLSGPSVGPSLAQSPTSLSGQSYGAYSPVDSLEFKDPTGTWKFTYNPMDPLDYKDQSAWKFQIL
# In short: as §1
# ETV1 = ETV1 (Homo sapiens, UniProt P50549 1-477); details: protein: recombinant; tags: N-terminal GST; dsDNA, one strand shown
# Chain of ETV1 (P50549 whole entry): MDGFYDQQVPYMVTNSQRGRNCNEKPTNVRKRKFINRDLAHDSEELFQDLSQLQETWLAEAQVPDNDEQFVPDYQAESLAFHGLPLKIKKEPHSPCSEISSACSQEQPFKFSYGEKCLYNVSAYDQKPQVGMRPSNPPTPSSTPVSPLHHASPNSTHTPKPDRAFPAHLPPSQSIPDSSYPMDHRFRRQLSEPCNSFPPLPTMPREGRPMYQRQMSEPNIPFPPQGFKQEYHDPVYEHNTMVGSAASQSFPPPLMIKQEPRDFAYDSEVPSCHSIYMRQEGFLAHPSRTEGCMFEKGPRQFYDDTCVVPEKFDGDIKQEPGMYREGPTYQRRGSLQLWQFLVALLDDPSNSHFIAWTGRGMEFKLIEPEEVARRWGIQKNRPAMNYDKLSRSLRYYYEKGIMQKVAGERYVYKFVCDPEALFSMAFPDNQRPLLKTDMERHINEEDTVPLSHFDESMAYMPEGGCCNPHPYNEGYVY
# In short: as §1
sequence,measurement,setting,value
TTTCCC,binding signal,FLI1,"1.65 fold enrichment (6-mer frequency, TF over GST control)"
same,binding signal,ELK1,"1.69 fold enrichment (6-mer frequency, TF over GST control)"
same,binding signal,GABPA,"1.76 fold enrichment (6-mer frequency, TF over GST control)"
same,binding signal,ERG,"1.88 fold enrichment (6-mer frequency, TF over GST control)"
same,binding signal,ELF1,"1.61 fold enrichment (6-mer frequency, TF over GST control)"
same,binding signal,EHF,"1.69 fold enrichment (6-mer frequency, TF over GST control)"
same,binding signal,SPI1,"1.69 fold enrichment (6-mer frequency, TF over GST control)"
same,binding signal,SPIB,"1.81 fold enrichment (6-mer frequency, TF over GST control)"
same,binding signal,ELK3,"1.75 fold enrichment (6-mer frequency, TF over GST control)"
same,binding signal,FEV,"1.61 fold enrichment (6-mer frequency, TF over GST control)"
same,binding signal,ETV5,"1.93 fold enrichment (6-mer frequency, TF over GST control)"
same,binding signal,HSF1,"1.57 fold enrichment (6-mer frequency, TF over GST control)"
same,binding signal,SPIC,"1.87 fold enrichment (6-mer frequency, TF over GST control)"
same,binding signal,ELF4,"1.77 fold enrichment (6-mer frequency, TF over GST control)"
same,binding signal,ELK4,"1.47 fold enrichment (6-mer frequency, TF over GST control)"
same,binding signal,ETV2,"1.58 fold enrichment (6-mer frequency, TF over GST control)"
same,binding signal,ELF3,"1.43 fold enrichment (6-mer frequency, TF over GST control)"
same,binding signal,CRX,"1.43 fold enrichment (6-mer frequency, TF over GST control)"
same,binding signal,ETV1,"1.6 fold enrichment (6-mer frequency, TF over GST control)"
